Results: PubChem BioAssay (NCATS)
Several values for one entry are separate records, joined by “and”; a condition that tells them apart may be missing. Equal entries are not always repeated. Results filed as inconclusive are left out. Activity calls are given as the source filed them. Unless noted, calls come from the whole dose curve; as a rule, active = well fitted curve in the direction sought with a large enough effect; inconclusive = small, poorly fitted or top-dose-only effect, or another doubt; inactive = no such curve, though single readings can be large; an effect the other way counts as inactive or inconclusive.

What was measured:
[1] = qHTS Assay for Identifying Gametocytocidal Compounds (AID 743244); note: potency is the fitted concentration of half-maximal effect;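 for max response: % is set by controls: 0 for no effect and ±100 for the full control effect; actives lower the fluorescent signal which means gametocytes are killed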; settings: P. falciparum 3D7 stage III-V gametocytes, alamarBlue, 72 h; max response: stronger effect = lower value
Outline: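 P. falciparum 3D7 stage III–V gametocytes (20,000 cells/well) were exposed to compounds for 72 h at 37 °C, 5% CO2. AlamarBlue was then added for 24 h; decreased resorufin fluorescence (Ex 525/Em 598 nm) indicated loss of viability.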

[2] = qHTS assay for measurement of the activity of small molecule inhibitors on Zika virus induced Caspase-3 activity in human astrocytoma cells (AID 1224859); note: potency is the fitted concentration of half-maximal effect
Outline: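 Luminescence read-out (Caspase-Glo 3/7, 30 min RT) of caspase activity in SNB-19 cells infected 6 h with ZIKV, 2 FFU/cell, after 1 h compound pretreatment; % inhibition from induction normalised to uninfected (0%) and infected (100%) wells.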

[3] = qHTS assay to identify small molecule inhibitors of chordoma cells - UCH-1 (AID 1259355); note: % is set by controls: 0 for no effect and ±100 for the full control effect; nearly all actives have a fitted effect of over 55% in size
Outline: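 Cells (800/well) were seeded and left overnight at 37 C, 5% CO2, then treated with drugs at 15 concentrations plus a combination mix of auranofin, camptothecin, doxorubicin, rubitecan and topotecan. Viability after 48hr was read by CellTiter-Glo luminescence.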

[4] = qHTS assay to identify small molecule inhibitors of chordoma cells - UCH-2 (AID 1259356); note: % is set by controls: 0 for no effect and ±100 for the full control effect
[5] = qHTS for Activators of Parkin Expression: LOPAC Validation Assay (FLuc Reporter) (AID 720573; note: potency is the fitted concentration of half-maximal effect)
Outline: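 Cells seeded, 24 h; compounds pinned, 7-pt dose response; 24 h at 37 C/5% CO2; volume reduced; FLuc reagent 10 min RT; luminescence read. Normalization: DMSO = 0, positive control = 100%.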

[6] = molecular target: T1, Hexokinase-4 (Homo sapiens) + Glucokinase regulatory protein (Homo sapiens) (UniProt P35557+Q14397); assay: qHTS assay for inhibitors of recombinant human GCK-GKRP interaction: Diaphorase-coupled assay (AID 743205)
Outline: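 25 mM Hepes pH 7.6, 5 mM glucose, 0.4 mM ATP, 4 U/ml G6PDH; 10 nM each GST-GCK/FLAG-GKRP. Kinetic fluorescence read, 1/min × 30 min. Normalized: DMSO ± enzyme = max/min.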

[7] = molecular target: T1, Hexokinase-4 (Homo sapiens) + Glucokinase regulatory protein (Homo sapiens); assay: qHTS assay for inhibitors of recombinant human GCK-GKRP interaction: ADP-Glo assay (AID 743206);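 note: plate controls were DMSO plus enzyme for no effect and no enzyme for full effect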
Outline: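 GST-GCK and FLAG-GKRP (15 nM each in the dispensed mix, with 2 uM S6P) react with 0.4 mM ATP and 5 mM glucose (final) in Hepes pH 7.6 for 60 min at room temperature. ADP is measured by ADP-Glo luminescence.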

[8] = molecular target: T1, Hexokinase-4 (Homo sapiens) + Glucokinase regulatory protein (Homo sapiens); assay: qHTS assay for inhibitors of recombinant human GCK-GKRP interaction: HTRF assay (AID 743207);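 note: 0% = DMSO with GCK present and -100% = DMSO wells lacking GCK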
Outline: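 5 nM GST-GCK + 5 nM FLAG-GKRP + 2 uM S6P, pH 7.1 buffer (25 mM Hepes, 2 mM MgCl2, 25 mM KCl, 1 mM DTT, Tween/BSA); pin-transferred cpd; anti-FLAG XL665/anti-GST K; 60 min RT; HTRF.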

[9] = qHTS assay for small molecule agonists of the antioxidant response element (ARE) signaling pathway measured by Nrf2-dependant transcriptional activity (AID 720636; active = well fitted curve in the direction sought with a large enough effect in the repeat runs; an effect the other way counts as inactive or inconclusive;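 note: HepG2 cells with an ARE-driven luciferase reporter; % of control where 0% means no effect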)
Outline: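 ONE-Glo luminescence, read 30 min after reagent addition at room temperature, reflected ARE reporter activity in HepG2 cells that had been incubated with compound for 16 hr at 37 C in 1% dialyzed FBS.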

[10] = qHTS assay for small molecule agonists of the antioxidant response element (ARE) signaling pathway measured by Nrf2-dependant transcriptional activity - cell viability counter screen (AID 720653; active = well fitted curve in the direction sought with a large enough effect in the repeat runs; an effect the other way counts as inactive or inconclusive; note: % is set by controls: 0 for no effect and ±100 for the full control effect); settings: ARE-bla HepG2 viability, CellTiter-Glo ATP luminescence, 16 h; max response: stronger effect = lower value
Outline: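 ARE-bla HepG2 cells treated with compounds for 16 h at 37C; this counter screen measures viability as intracellular ATP by CellTiter-Glo luminescence after 30 min at room temperature.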

[11] = qHTS assay for cell viability of HEK293 cells (AID 743288); settings: ATP luminescence (CellTiter-Glo), 18 h; max response: stronger effect = lower value; note: % is set by controls: 0 for no effect and ±100 for the full control effect; nearly all actives have a fitted effect of over 50% in size
Outline: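 HEK293 parental, 2,000 cells/well; ≥5 h pre-incubation 37 C; pintool compound addition; 18 h, 37 C; CellTiter-Glo 30 min RT; luminescence read.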

[12] = qHTS assay for cell viability of the p53RE-bla HCT-116 cell line (AID 743292); note: % is set by controls: 0 for no effect and ±100 for the full control effect; nearly all actives have a fitted effect of over 55% in size
Outline: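 After plating at 4,000 cells per well and a 5 h rest at 37 C, HCT-116 cells carrying p53RE-bla received test chemicals in DMSO. Sixteen hours later at 37 C, CellTiter-Glo was added and luminescence recorded following 30 min at room temperature.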

[13] = qHTS profiling for inhibitors of Plasmodium falciparum (3D7) proliferation (AID 743322);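 note: infected erythrocytes exposed to compound for 72 h before lysis; 100% = DMSO vehicle wells and 0% = 0.29 µM artemisinin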; settings: P. falciparum 3D7 proliferation; at 28.7 µM (top of the series) unless noted
Outline: (§1)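 Erythrocytes infected with P. falciparum (0.3% parasitemia, 2.5% hematocrit) incubated with compounds 72 h at 37 C, 5% CO2. Lysis with saponin/Triton buffer containing SYBR Green I, overnight at room temperature in the dark; DNA fluorescence (485/535 nm) normalised to 0.29 uM artemisinin and DMSO.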

[14] = qHTS profiling for inhibitors of Plasmodium falciparum (DD2) proliferation (AID 743323; call rule not given here); settings: lower = more inhibition; at 28.7 µM (top of the series) unless noted
Outline: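 Parasite proliferation measured via DNA-dye fluorescence, as uninfected erythrocytes lack DNA. Cultures at 0.3% parasitemia and 2.5% hematocrit incubated 72 h with compound; signal scaled between vehicle and 0.29 uM artemisinin wells.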

[15] = qHTS profiling for inhibitors of Plasmodium falciparum (HB3) proliferation (AID 743324); settings: Plasmodium falciparum HB3 blood-stage proliferation; at 28.7 µM (top of the series) unless noted;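 note: 100% = DMSO vehicle wells and 0% = artemisinin-treated control wells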
Outline: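 P. falciparum HB3 grown in erythrocytes (0.3% parasitemia, 2.5% hematocrit final) with compound for 72 h at 37 C, 5% CO2. Parasite DNA detected by SYBR Green after saponin/triton lysis overnight; normalized to 0.29 uM artemisinin and DMSO.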

[16] = qHTS profiling of the MIPE4 collection as inhibitors of Plasmodium falciparum (3D7) proliferation (AID 743344; call rule not given here;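 note: scaled between DMSO vehicle wells and 0.29 µM artemisinin as full inhibition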); settings: P. falciparum 3D7 in erythrocytes, SYBR Green DNA fluorescence, 72 h; at 28.5 µM (top of the series)
Outline: as §1

[17] = qHTS profiling of the MIPE4 collection as inhibitors of Plasmodium falciparum (DD2) proliferation (AID 743345; call rule not given here); settings: P. falciparum Dd2 in erythrocytes, SYBR Green DNA, 72 h; at 28.5 µM (top of the series)
Outline: as §1

[18] = qHTS profiling of the MIPE4 collection as inhibitors of Plasmodium falciparum (DD2) proliferation (Rep 2) (AID 743346; call rule not given here); settings: P. falciparum Dd2 in erythrocytes, SYBR Green DNA, 72 h; at 28.5 µM (top of the series)
Outline: as §1

[19] = qHTS profiling of the MIPE4 collection as inhibitors of Plasmodium falciparum (HB3) proliferation (AID 743347; call rule not given here;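 note: plate controls were DMSO vehicle wells for no effect and artemisinin wells for full effect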); settings: P. falciparum HB3 in erythrocytes, SYBR Green DNA, 72 h; at 28.5 µM (top of the series)
Outline: as §1

T1 sequence (P35557 whole entry, looked up): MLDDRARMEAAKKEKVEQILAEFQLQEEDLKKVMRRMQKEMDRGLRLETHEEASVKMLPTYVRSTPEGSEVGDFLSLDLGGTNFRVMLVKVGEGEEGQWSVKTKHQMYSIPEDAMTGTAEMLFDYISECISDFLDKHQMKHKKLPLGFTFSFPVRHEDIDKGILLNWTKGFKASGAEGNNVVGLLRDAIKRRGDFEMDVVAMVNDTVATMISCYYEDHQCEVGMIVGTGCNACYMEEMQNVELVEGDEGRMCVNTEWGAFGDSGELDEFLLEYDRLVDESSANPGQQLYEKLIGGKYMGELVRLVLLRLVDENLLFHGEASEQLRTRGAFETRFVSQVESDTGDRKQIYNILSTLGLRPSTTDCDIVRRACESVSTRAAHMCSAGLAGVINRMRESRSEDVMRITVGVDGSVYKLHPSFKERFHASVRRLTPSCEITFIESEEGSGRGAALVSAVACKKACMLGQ
T1 sequence (Q14397 whole entry, looked up): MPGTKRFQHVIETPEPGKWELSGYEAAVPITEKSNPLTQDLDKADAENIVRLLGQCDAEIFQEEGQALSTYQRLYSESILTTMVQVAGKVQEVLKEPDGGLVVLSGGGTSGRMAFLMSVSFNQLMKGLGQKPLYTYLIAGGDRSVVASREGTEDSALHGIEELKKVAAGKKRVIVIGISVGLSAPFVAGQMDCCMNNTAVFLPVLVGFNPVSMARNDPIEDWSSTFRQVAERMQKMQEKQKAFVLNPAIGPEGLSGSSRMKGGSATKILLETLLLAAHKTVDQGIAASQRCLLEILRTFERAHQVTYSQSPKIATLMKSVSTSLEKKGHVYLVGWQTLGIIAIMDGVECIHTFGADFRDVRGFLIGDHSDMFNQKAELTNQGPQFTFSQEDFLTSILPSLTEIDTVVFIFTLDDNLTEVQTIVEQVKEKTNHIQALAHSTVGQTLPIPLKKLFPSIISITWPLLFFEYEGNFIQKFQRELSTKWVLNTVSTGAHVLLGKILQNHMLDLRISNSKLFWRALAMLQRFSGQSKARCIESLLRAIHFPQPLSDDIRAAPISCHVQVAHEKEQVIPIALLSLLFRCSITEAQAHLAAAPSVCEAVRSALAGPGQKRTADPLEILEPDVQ

Cc1c(Nc2ncccc2C(=O)O)cccc1C(F)(F)F
inactive: max response [1] 18.5% | Potency [2] | Potency [3] | Potency [4]

CN=c1nc(-c2ccccc2)n(-c2ccccc2)s1
inactive: Potency [5] | outcome [6] | Potency [7] | Potency [8] | Potency [2]

CCCCCCOc1ccccc1C(N)=O
inactive: max response [1] -0.639% | Potency [2] | Potency [4]

CN(C)[C@@H]1C(=O)C(C(=O)NCN2CCCC2)=C(O)[C@@]2(O)C(=O)C3=C(O)c4c(O)cccc4[C@@](C)(O)C3C[C@@H]12 (some centres undefined)
inactive: max response [1] 6.22% and 1.93% | Potency [2] | Potency [3]

O=C(CCN1CCN(CCO)CC1)N1c2ccccc2Sc2ccc(C(F)(F)F)cc21
inactive: max response [1] -4.95% | Potency [2] | Potency [4]

CN1CCC[C@H]1c1cccnc1
inactive: Potency [5] | Potency [9] | max response [10] -4.29% and -4.16% | outcome [6] | Potency [7] | max response [11] -10.2% and -14.6% | Potency [12] | Potency [2]

CCCOC(=O)c1ccc(O)cc1
inactive: Potency [9] | max response [10] -5.7% and -1.43% and -2.37% | max response [1] -1.64% and -4.63% | max response [11] -5.57% and 0.165% and 2.13% | Potency [12] | Potency [2] | Potency [4]

CN1CCc2cc(O)c(O)cc2C(c2ccccc2)C1 (centres undefined)
inactive: Potency [5] | outcome [6] | Potency [7] | Potency [2]

C[N+](C)(C)CC(=O)[O-]
inactive: Potency [5] | outcome [6] | Potency [7] | Potency [8] | Potency [2]

c1ccc2sc(SN3CCOCC3)nc2c1
inactive: max response [1] -2.78% | Potency [2] | Potency [3] | Potency [4]

N=c1ccn2c(n1)O[C@H]1[C@H](O)[C@@H](CO)O[C@H]12
inactive: Potency [5] | outcome [6] | Potency [7] | Potency [8] | max response [1] 8.89% | Potency [2]

COc1cc(NC(C)CCCN)c2ncccc2c1 (centres undefined)
7.16%: parasite growth, % of DMSO control [16]
inactive: Potency [2] | Potency [3]
15.5%: parasite growth, % of control (lower = inhibition) [18]
4.3% [at 9.63 µM]: remaining parasite growth % (stronger effect = lower value) [13]
active: Potency [1] 2150 nM
8.75%: growth, % of control [19]
2.77% [at 9.63 µM]: activity, percent of control [14]
6.48% [at 9.63 µM]: remaining proliferation (% of control), lower = more inhibition [15]
8.84%: parasite growth remaining, % of DMSO control (lower = more inhibition) [17]

CCCC(=O)OC[C@@H](OC(=O)CCC)[C@@H](OC(=O)CCC)[C@H](Cn1c2nc(=O)[nH]c(=O)c-2nc2cc(C)c(C)cc21)OC(=O)CCC
inactive: max response [1] 3.76% | Potency [2] | Potency [4]

Cc1ccc(C(=O)c2ccc(CC(=O)O)n2C)cc1
inactive: max response [1] 39.2% | Potency [2] | Potency [3] | Potency [4]

CC(C)(C)c1ccc(S(=O)(=O)/C=C/C#N)cc1
inactive: Potency [5] | outcome [6] | Potency [7] | Potency [8] | Potency [2]

Oc1ccc(C2CNCc3sccc32)cc1O (centres undefined)
inactive: Potency [5] | outcome [6] | Potency [7] | Potency [2]

Cc1[nH]cnc1CN1CCc2c(c3ccccc3n2C)C1=O
inactive: max response [1] -6.58% | Potency [2] | Potency [3]

C#CCN1C(C)=C(C(=O)OC)C(c2cccc([N+](=O)[O-])c2)C(C(=O)OCC)=C1C (centres undefined)
inactive: Potency [5] | outcome [6] | Potency [7] | Potency [8] | Potency [2]

C=CC(N)CCC(=O)O (centres undefined)
inactive: Potency [5] | outcome [6] | Potency [7] | max response [1] -1.49% and -10.7% | Potency [2] | Potency [3]

O=C(O)/C=C/C(O)c1ccc(Cl)cc1 (centres undefined)
inactive: outcome [6] | Potency [7] | max response [1] -3.84% and 16.6% | Potency [2] | Potency [3]

CCOC(=O)N1CCN(/[N+]([O-])=N/Oc2ccc([N+](=O)[O-])cc2[N+](=O)[O-])CC1
inactive: Potency [5] | outcome [6] | Potency [7] | Potency [8] | Potency [2]

CCCSc1ccc2nc(NC(=O)OC)[nH]c2c1
inactive: max response [1] 0.499% | Potency [2] | Potency [4]

CN1C2CCC1CC(OC(=O)C(O)c1ccccc1)C2 (centres undefined)
inactive: Potency [5] | outcome [6] | Potency [7] | Potency [8] | max response [1] 30% | Potency [2]

CC(C)ON([C@@H](C(=O)NO)C(C)C)S(=O)(=O)c1ccc(-c2ccccc2)cc1
inactive: Potency [5] | outcome [6] | Potency [7] | Potency [8] | Potency [2]

O=C(O)c1cc(=O)c2c(Cl)cc(Cl)cc2[nH]1
inactive: Potency [5] | outcome [6] | Potency [7] | Potency [8] | max response [1] 14.4% | Potency [2]

Nc1c(CC(=O)O)cccc1C(=O)c1ccc(Br)cc1
inactive: max response [1] 4.37% | Potency [2] | Potency [3]

COc1cc(C(O)CO)ccc1OS(=O)(=O)O (centres undefined)
inactive: Potency [5] | outcome [6] | Potency [7] | Potency [8] | max response [1] 2.33% | Potency [2]

OC[C@H]1O[C@@H](n2cnc3c(NC4CCCC4)ncnc32)[C@H](O)[C@@H]1O
inactive: Potency [5] | outcome [6] | Potency [7] | Potency [8] | max response [1] -3.53% | Potency [2]

CN1CCc2cccc3c2C1Cc1ccc(O)c(O)c1-3 (centres undefined)
inactive: Potency [5] | outcome [6] | Potency [7] | Potency [8] | Potency [2]
active: Potency [1] 562 nM

COc1ccc(NC(=O)/C=C/c2ccc(Cl)cc2)cc1
active: Potency [5] 1030 nM | Potency [2] 5620 nM
inactive: outcome [6] | Potency [7] | Potency [8] | max response [1] 30.8%
